The list is not random: actives were taken first. Their share in the collection is about 3.8%.
ATXN2 expr inh = inhibitors of ATXN2 expression; 0.72% of 360,000 active; HEK-293 ATXN2-luciferase reporter, luminescence, 24 h; Potency, µM (top dose mostly 57 µM), without a hit: at the top dose activity change, negative = inhibition, most hits filed as inhibitors; further: on the % scale 0 is the no-effect control and ±100 the full control effect; nearly all actives have a fitted effect of over 55% in size
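ATXN2-luciferase reporter cells (luciferase flanked by upstream and downstream ATXN2 gene portions) were treated 24 h at 37 °C with compounds at up to 57 uM. SteadyGlo luminescence gave expression; GF-AFC fluorescence gave viability.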
Nrf2 inh = Nrf2 pathway inhibition. A549 ARE-Fluc reporter, luciferase luminescence, 18-24 h. Potency, µM (titrated, usually from 46 µM), inactives show at the top dose activity change, negative = inhibition, actives largely listed as inhibitors. 2.1% of 360,000 active; further: on the % scale 0 is the no-effect control and ±100 the full control effect; nearly all actives have a fitted effect of over 60% in size
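Two sequential reads on A549 ARE_Fluc cells exposed to compound for 18-24 h: a CellTiter-Fluor fluorescence read for viability, then a luciferase luminescence read for Nrf2/ARE activity.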
A549 viability = A549 cytotoxicity, counter-screen for Nrf2 inhibitors; A549 ARE-Fluc cells, CellTiter-Fluor viability, 18-24 h; Potency, µM (titrated, usually from 46 µM), inactives show at the top dose activity change, negative = cytotoxicity, hits mostly inhibitors; 0.16% of 390,000 active; further: on the % scale 0 is the no-effect control and ±100 the full control effect
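A549 ARE_Fluc cells in 5% FBS OPTI-MEM were exposed to compounds in concentration-response for 18-24 h at 37 deg C. Viability was read by CellTiter-Fluor fluorescence (Ex 405/Em 525) after 30 min, before the luciferase read.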
ATXN viability = cell viability loss in ATXN counter-screen; S2 cells (HEK-293 line with an ATXN2-luciferase reporter) viability, CellTiter-Fluor protease fluorescence, 24 h; 0.49% of 400,000 active; Potency, µM (doses to about 56.7 µM), usual class: cytotoxic; further: nearly all actives have a fitted effect of over 40% in size
HepG2 viability = HepG2 cytotoxicity, counter-screen for TGF-b inhibitors. HepG2 CAGA-GFP viability, ATP luminescence, 18 h. Potency, µM (doses to about 46.1 µM), for the others: top-dose activity change, negative = cytotoxicity, usual class: cytotoxic. 0.76% of 410,000 active
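CellTiter-Glo luminescence gave cytotoxicity after 18 hours at 37 degrees C. The cells were HepG2 CAGA-GFP in 1% FBS DMEM, stimulated with 500 pg/mL TGF-beta after compound addition. %Activity was normalised to no-cell wells (complete cell-killing) and DMSO (no toxicity), and curves were fitted and classified.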
TGFb inhibitor = inhibitors of TGF-b signaling; HepG2 CAGA-GFP TGF-b/SMAD3 reporter, GFP fluorescence, 18 h; TGF-beta stimulated, 500 pg/mL final; Potency, µM (doses to about 46.1 µM), without a hit: at the top dose activity, negative = inhibition, hits mostly inhibitors; 1.2% of 410,000 active; AID 588855; further: on the % scale 0 is the no-effect control and ±100 the full control effect; nearly all actives have a fitted effect of over 65% in size
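HEPG2 CAGA-GFP cells (1000/well, DMEM with 1% FBS) were pre-incubated 2 h at 37 degrees C, given compound by pin tool, then stimulated with TGF-beta at 500 pg/mL final for 18 h before per-cell GFP fluorescence imaging.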
* = called active by the depositor; i = inactive; ? = inconclusive; · = no result given; [ ] = another dose, or the depositor's remark. The call rests on the fitted dose curve; in most records, active means well fitted curve in the direction sought with a large enough effect; inconclusive means small, poorly fitted or top-dose-only effect, or another doubt; inactive means no such curve, though single readings can be large; an effect the other way counts as inactive or inconclusive. Potency means the concentration at half of the fitted maximal effect.

SMILES | ATXN2 expr inh | Nrf2 inh | A549 viability | ATXN viability | HepG2 viability | TGFb inhibitor
Cc1cc(C)cc(NC(=O)c2cc(C)nc3c2c(C)nn3-c2ccccc2)c1 | -9% | ? | 6% | i | -3% | 4%
Cc1cccc(NC(=O)c2sc3nc4c(cc3c2N)CN(C(C)C)CC4)c1 | ? | 16µM* | -14% | ? | -23% | -28%
Cc1ccc(S(=O)(=O)N2CCCC2)cc1[N+](=O)[O-] | -9% | 7% | -3% | i | 2% | 0%
COC(CNC(=O)CN1CCN(Cc2ccccc2F)C1=O)OC | · | 1% | 3% | i | 7% | -12%
CCCCCCCCCCCCCCCCCCNC(=O)OC1CCN(C(=O)OC[C@H](COC(=O)N(Cc2cccc[n+]2CC)C(=O)c2ccccc2OC)OC)CC1 | 35µM* | · | · | 35µM* | · | ·
Nc1c(C(=O)Nc2cccc(C(=O)O)c2)sc2nc3c(cc12)CCCC3 | 4µM* | ? | 4% | i | 8% | 2%
CCOC(=O)c1ccc(N2C(=O)c3n[nH]c(C)c3C2c2ccc(C(C)(C)C)cc2)cc1 (centres undefined) | 6% | 5% | 6% | i | -10% | 10%
COc1cccc(/C=N/NC(=O)C(=O)Nc2ccccc2OC(F)(F)C(F)F)c1O | 10µM* | ? | -9% | ? | -2% | -10%
COc1ccc(/C=N/Nc2ncnc(Cl)c2N)cc1OC | 14% | ? | -1% | i | 2% | -3%
CC(Oc1ccc2c(c1)c1ccnc3c4ccccc4c(=O)n2c13)C(=O)NCCN1CCOCC1 (centres undefined) | -2% | ? | ? | i | 11µM* | 0%
O=C(C1CCC(CNS(=O)(=O)c2ccc(Br)s2)CC1)N1CCN(c2ccc(F)cc2)CC1 (centres undefined) | -21% | ? | 1% | i | -11% | -7%
O=S(=O)(Nc1ccc(-n2cccc2)cc1)c1ccc(Cl)c(Cl)c1 | · | 7% | 2% | i | -102% | 11µM*
COc1ccc2c(c1)NC(c1cccnc1)=NC(c1ccc(F)cc1)=N2 | 12% | 9% | -17% | i | 1% | 10%
COc1ccc(C(=O)C2CCCN(Cc3ccc4nonc4c3)C2)c(OC)c1 (centres undefined) | -37% | ? | -1% | i | 6% | ?
CCc1noc(C)c1C(=O)Nc1ccccc1C(C)(C)C | 8% | 5% | -4% | i | 6% | 19%
COc1cc(NC(=O)CN2C(=O)COc3ccc(S(=O)(=O)NC4CCCC4)cc32)cc(OC)c1 | 8% | 17% | 2% | i | -8% | -23%
CCOc1ccccc1N1CCN(Cc2cccc(OC)c2O)CC1 | -5% | 11% | 2% | i | 7% | -24%
COc1ccc(NC(=O)CN2C(=O)CSc3ccc(S(=O)(=O)N4CCCC4)cc32)cc1OC | 14% | -25% | 0% | i | 0% | 9%
CCn1c(SCc2ccc(OC)c(F)c2)nc2ccccc2c1=O | -21% | -8% | 4% | i | -2% | -15%
O=S(=O)(c1ccccc1)N1CCN(C(=S)NC2CCCC2)CC1 | -12% | 6% | ? | i | 6% | 4%
CCOC(=O)N1CC=C2C(C#N)=C(N)C(C#N)(C#N)[C@H](c3ccccc3OCC)[C@H]2C1 | 5% | 16µM* | ? | i | 7% | 0%
Cc1ccc(S(=O)(=O)N2CCC(C(=O)NCCN3CCCCCC3)CC2)cc1 | 1% | · | 11% | i | -3% | -3%
O=C1CC(c2cccc(O)c2)c2c(nc(SCc3ccccc3F)[nH]c2=O)N1 (centres undefined) | -1% | 20% | -5% | i | 7.1µM* | -19%
COc1ccc(CCNC(=O)Nc2cccs2)c(OC)c1 | 13% | -1% | 1% | i | -4% | 0%
COc1ccc(NC(=O)c2cc(S(=O)(=O)N3CCCC3)c[nH]2)cc1 | 8% | 3% | -4% | i | 2.5µM* | ?
SMILES | ATXN2 expr inh | Nrf2 inh | A549 viability | ATXN viability | HepG2 viability | TGFb inhibitor
CS(=O)(=O)c1ncc(Cl)c(C(=O)Nc2ccc(OC(F)F)cc2)n1 | ? | ? | ? | ? | -96% | ?
O=C(CSc1nc(C(F)(F)F)cc(=O)[nH]1)Nc1ccc2c(c1)OCCO2 | 6% | 3% | -2% | i | 1% | 9%
CCOc1ccccc1N1CCN(c2ncnc3scc(-c4ccc(OC)cc4)c23)CC1 | ? | ? | -4% | i | -29% | ?
COc1cccc(C(C)(O)c2nc(/C=C/c3ccccc3)cs2)c1 (centres undefined) | -2% | · | · | i | -24% | 14µM*
CCc1cnc2c(c1SCCC(C)C)c(=O)n(C)c(=O)n2C | -11% | · | 17% | i | -21% | -29%
C#CCOCCOCCOCCNc1nc(N2CCN(C(=O)CCCCCCCCCCNC(=O)[C@H](CCCCN)n3cc(C[C@@H](C)CC)nn3)CC2)nc(N2CCN(C(=O)CCCCCCCCCCNC(=O)[C@@H]([C@H](C)O)n3cc(C)nn3)CC2)n1 | 10µM* | ? | ? | 10µM* | 13µM* | ?
CCCCCc1cc(=O)oc2c(C(CCN(CC)CC)c3ccc(OC)cc3)c(OC)cc(OC)c12 (centres undefined) | ? | -2% | -6% | 32µM* | -101% | ?
CC(CCc1ccc(O)cc1)NC(c1ccccc1)c1ccc(Cl)cc1 (centres undefined) | ? | 23µM* | ? | ? | 11µM* | ?
Cc1cccc2sc(N(Cc3cccnc3)C(=O)Cc3ccccc3)nc12 | · | · | -1% | · | -21% | 13µM*
COc1ccc(-n2nc3c(N4CCC(C(=O)NCCc5ccccc5C)CC4)nnc(C)c3c2C)cc1 | ? | ? | ? | ? | -31% | -20%
CC(C)c1csc(CN2CCN(Cc3ccc(F)cc3)C(CCO)C2)n1 (centres undefined) | -20% | 4% | 5% | i | 10% | 3.5µM*
O=C(OCC(=O)N1CCC(c2ccccc2)=N1)c1ccc([N+](=O)[O-])s1 | -17% | 23µM* | ? | i | -20% | ?
Oc1ccc(-c2n[nH]c(=S)n2-c2ccc3c(c2)OCCO3)c(O)c1 | ? | 3% | -11% | i | -48% | 14µM*
CCCN(Cc1cccs1)C(=O)Nc1ccc(OCC)cc1 | · | -15% | 5% | · | -15% | -6%
CCOC(=O)c1sc(N2C(=O)C(O)=C(C(=O)c3ccc(C)o3)C2c2cccc([N+](=O)[O-])c2)nc1C (centres undefined) | -12% | 23µM* | ? | i | 1% | 17%
Oc1cccc(-c2nc3c4c(ncn3n2)-c2ccccc2CC42CCCC2)c1 | ? | 23µM* | ? | ? | -96% | ?
CCOC(=O)c1cc(-c2ccccc2)n(CCCC(=O)Nc2cccc(Cl)c2C)c1C | · | · | -1% | · | -56% | 11µM*
CCOC(=O)N=Nc1c(O)n(CC(=O)OC)c2ccccc12 | 0%[11.3 µM] | 26% | 3% | i | -3% | 10%

High-throughput results: PubChem BioAssay, National Center for Advancing Translational Sciences (NCATS)
